Data taken from PubChem BioAssay (Tox21).
Results filed as inconclusive are left out. Entries that show only a call come without a potency. Activity calls are given as the source filed them. Unless noted, calls follow the shape of the dose curve; as a rule, active = well fitted curve in the direction sought with a large enough effect in the repeat runs; inconclusive = weak or mixed curves; inactive = no such curve, though single readings can be large; an effect the other way counts as inactive or inconclusive.

Tests used:
[1] = qHTS assay for identifying genotoxic compounds that show differential cytotoxicity against isogenic chicken DT40 cell lines with known DNA damage response pathways - wild type cell line (AID 743012); settings: DT40 wild type chicken cells viability, CellTiter-Glo, 40 h; series mostly up to 68.4 µM; also: nearly all actives have a fitted effect of over 60% in size; also: potency is read from the fitted curve at half-maximal effect
Summary of the method: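 300 wt DT40 cells/well; cpd (DMSO) pintool-transferred after ~0.5 h at 37 C/5% CO2; 40 h incubation; CellTiter-Glo added, 30 min RT; luminescence read.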

[2] = qHTS assay for identifying genotoxic compounds that show differential cytotoxicity against isogenic chicken DT40 cell lines with known DNA damage response pathways - Rad54/Ku70 mutant cell line (AID 743015); settings: DT40 Rad54/Ku70 mutant viability, CellTiter-Glo, 40 h; series mostly up to 66.8 µM; also: nearly all actives have a fitted effect of over 60% in size; also: potency is read from the fitted curve at half-maximal effect
[3] = qHTS assay to identify small molecule antagonists of the androgen receptor (AR) signaling pathway - cell viability counter screen (AID 743033; also: nearly all actives have a fitted effect of over 45% in size; also: potency is read from the fitted curve at half-maximal effect); settings: AR-bla HEK293 viability, CellTiter-Glo luminescence, 16 h; series mostly up to 58.5 µM
[4] = biological target: Androgen receptor (Homo sapiens) (UniProt P10275); assay: qHTS assay to identify small molecule antagonists of the androgen receptor (AR) signaling pathway (AID 743035; active = well fitted inhibition curve with a large enough effect in the signal ratio in the repeat runs, not every such curve was filed as active; the % refers to the signal ratio; also: potency is read from the fitted curve at half-maximal effect); settings: HEK293 AR-UAS-bla, R1881-stimulated, beta-lactamase FRET, 16 h; series mostly up to 58.5 µM
Summary of the method: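 In this cell-based reporter screen, compounds were tested in concentration series against R1881-activated HEK293 cells expressing beta-lactamase under UAS control; after 16 h at 37C, FRET substrate was added and fluorescence read 2 h later.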

[5] = biological target: Androgen receptor (Homo sapiens) (UniProt P10275); assay: qHTS assay to identify small molecule agonists of the androgen receptor (AR) signaling pathway (AID 743036; active = well fitted activation curve with a large enough effect in the signal ratio in the repeat runs, with a control signal flat, not every such curve was filed as active; the % refers to the signal ratio; also: potency is read from the fitted curve at half-maximal effect); settings: HEK293 AR-UAS-bla GripTite, beta-lactamase FRET ratio, 16 h; series mostly up to 62.4 µM
Summary of the method: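 Fluorescence from a beta-lactamase FRET substrate served as read-out in AR-UAS-bla GripTite HEK293 cells. Cells were treated with DMSO-dissolved compounds for 16 h at 37C, then with LiveBLAzer B/G substrate for 2 h at room temperature.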

[6] = biological target: Androgen receptor (Homo sapiens) (UniProt P10275); assay: qHTS assay to identify small molecule agonists of the androgen receptor (AR) signaling pathway using the MDA cell line (AID 743040; also: nearly all actives have a fitted effect of over 20% in size; also: potency is read from the fitted curve at half-maximal effect); settings: MDA-kb2 AR-luc cells, MMTV luciferase, 16 h; series mostly up to 70.3 µM
Summary of the method: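 Stable MMTV-luciferase reporter in MDA-kb2 cells; note the promoter carries GR as well as AR response elements. 16 h compound treatment, 37C, 0% CO2; ONE-Glo luminescence endpoint.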

[7] = qHTS assay to identify small molecule antagonists of the androgen receptor (AR) signaling pathway using the MDA cell line - cell viability counter screen (AID 743041; also: nearly all actives have a fitted effect of over 45% in size); settings: MDA-kb2 viability, CellTiter-Fluor, 16 h, cells co-treated with R1881 androgen agonist; series mostly up to 70.3 µM
Summary of the method: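 Using the breast carcinoma line MDA-kb2 AR-luc, test chemicals were co-incubated with R1881 for 16 h; CellTiter-Fluor reagent, added at 15.5 h, provided a fluorescence measure of live cells.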

[8] = biological target: Androgen receptor (Homo sapiens) (UniProt P10275); assay: qHTS assay to identify small molecule antagonists of the androgen receptor (AR) signaling pathway using the MDA cell line (AID 743042; also: nearly all actives have a fitted effect of over 55% in size; also: potency is read from the fitted curve at half-maximal effect); settings: MDA-kb2 AR-luc, MMTV luciferase, R1881 antagonist, 16 h; series mostly up to 70.3 µM
Summary of the method: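 Antagonist mode: compounds plus R1881 agonist added to MDA-kb2 AR-luc cells, incubated 16 h at 37C. Luciferase reporter luminescence quantified, with multiplexed CellTiter-Fluor readout for cell viability.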

[9] = qHTS assay for identifying genotoxic compounds that show differential cytotoxicity against isogenic chicken DT40 cell lines with known DNA damage response pathways - Rev3 mutant cell line (AID 743014); settings: chicken DT40 Rev3-/- viability, CellTiter-Glo, 40 h; series mostly up to 68.4 µM; also: nearly all actives have a fitted effect of over 55% in size; also: potency is read from the fitted curve at half-maximal effect

Chain of Androgen receptor (Homo sapiens) (P10275 whole entry, looked up): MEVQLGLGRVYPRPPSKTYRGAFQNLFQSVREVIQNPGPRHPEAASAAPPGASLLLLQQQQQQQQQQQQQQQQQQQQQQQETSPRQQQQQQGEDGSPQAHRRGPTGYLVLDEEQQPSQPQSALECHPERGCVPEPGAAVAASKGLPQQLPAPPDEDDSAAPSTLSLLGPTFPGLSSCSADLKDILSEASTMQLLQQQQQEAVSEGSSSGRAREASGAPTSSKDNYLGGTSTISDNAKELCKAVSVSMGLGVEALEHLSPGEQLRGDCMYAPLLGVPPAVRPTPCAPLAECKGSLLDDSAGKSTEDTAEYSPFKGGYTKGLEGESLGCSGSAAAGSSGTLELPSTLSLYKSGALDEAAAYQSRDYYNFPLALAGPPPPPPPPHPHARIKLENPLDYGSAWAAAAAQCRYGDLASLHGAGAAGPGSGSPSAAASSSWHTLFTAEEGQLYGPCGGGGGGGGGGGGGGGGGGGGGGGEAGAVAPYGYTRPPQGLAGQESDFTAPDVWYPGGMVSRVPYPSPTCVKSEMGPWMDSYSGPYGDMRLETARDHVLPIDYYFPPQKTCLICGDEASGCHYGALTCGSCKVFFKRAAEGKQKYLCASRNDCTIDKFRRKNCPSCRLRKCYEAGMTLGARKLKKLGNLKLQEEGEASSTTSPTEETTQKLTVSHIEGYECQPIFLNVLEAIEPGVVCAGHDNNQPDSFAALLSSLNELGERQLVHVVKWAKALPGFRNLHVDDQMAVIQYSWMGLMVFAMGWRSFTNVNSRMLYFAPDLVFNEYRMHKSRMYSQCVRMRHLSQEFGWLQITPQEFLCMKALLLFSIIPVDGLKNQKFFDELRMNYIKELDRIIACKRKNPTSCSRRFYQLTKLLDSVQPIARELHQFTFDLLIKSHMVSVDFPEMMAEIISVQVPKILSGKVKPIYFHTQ

Compound | Potency [1] | Potency [2] | Potency [3] | Potency [4] | Potency [5] | Potency [6] | Potency [7] | Potency [8] | Potency [9]
COc1cc(/C=C/C(=O)N2CCN(CC(=O)N3CCCC3)CC2)cc(OC)c1OC | inactive | inactive | inactive | inactive | inactive | inactive | inactive | inactive | –
OCC(S)CS (configuration not stated) | 16.8 µM (active) | 8.41 µM (active) | inactive | inactive | – | inactive | – | – | 18.8 µM (active)
O=[N+]([O-])c1c(Cl)cccc1-c1c[nH]cc1Cl | 18.8 µM (active) | 26.6 µM (active) | inactive | – | – | – | inactive | – | 23.7 µM (active)
CCCC1([C@H](O)C/C=C/[C@H]2[C@H](O)CC(=O)[C@@H]2CCCCCCC(=O)OC)CCC1 | 11.9 µM (active) | 13.3 µM (active) | 16.9 µM (active) | – | – | inactive | – | inactive | 23.7 µM (active)
CN(C)C(=O)CCSC(SCCC(=O)O)c1cccc(/C=C/c2ccc3ccc(Cl)cc3n2)c1 (configuration not stated) | – | – | – | – | – | inactive | – | inactive | –
CCc1ccc2c(c1)N(CC(C)CN(C)C)c1ccccc1S2 (configuration not stated) | 6.68 µM (active) | 8.41 µM (active) | – | – | – | – | – | – | 5.31 µM (active)
CCCCCCCC(=O)CC[C@@H]1[C@@H](C/C=C\CCCC(=O)OC(C)C)[C@@H](O)C[C@H]1O | 8.41 µM (active) | 13.3 µM (active) | – | – | – | – | inactive | – | 21.1 µM (active)
O=C(CCCN1CCC(n2c(=S)[nH]c3ccccc32)CC1)c1ccc(F)cc1 | 11.9 µM (active) | 16.8 µM (active) | – | – | – | – | – | – | 18.8 µM (active)
CO[C@@]1(NC(=O)C2SC(=C(C(N)=O)C(=O)O)S2)C(=O)N2C(C(=O)O)=C(CSc3nnnn3C)CS[C@@H]21 (some centres not stated) | inactive | inactive | inactive | – | – | – | inactive | – | inactive
C=C1C(=O)O[C@H]2[C@H]1CC/C(C)=C\CC[C@@]1(C)O[C@@H]21 | 2.98 µM (active) | 4.22 µM (active) | 23.9 µM (active) | 23.9 µM (active) | – | inactive | – | 6.68 µM (active) | 2.98 µM (active)
C[C@H](/C=C/[C@H](C)C(C)(C)O)[C@H]1CC[C@H]2/C(=C/C=C3C[C@@H](O)C[C@H](O)C3)CCC[C@]12C | inactive | inactive | inactive | – | – | – | inactive | – | inactive
CC1=C(/C=C/C(C)=C/C=C/C(C)=C/C=C/C=C(C)/C=C/C=C(C)/C=C/C2=C(C)C[C@@H](O)CC2(C)C)C(C)(C)C[C@H](O)C1 | 7.5 µM (active) | 11.9 µM (active) | inactive | – | – | inactive | inactive | 29.8 µM (active) | 13.3 µM (active)
C=CC[C@@H]1/C=C(\C)C[C@H](C)C[C@H](OC)[C@H]2O[C@@](O)(C(=O)C(=O)N3CCCC[C@H]3C(=O)O[C@H](/C(C)=C/[C@@H]3CC[C@@H](O)[C@H](OC)C3)[C@H](C)[C@@H](O)CC1=O)[C@H](C)C[C@@H]2OC | 5.31 µM (active) | 6.68 µM (active) | inactive | 16.9 µM (active) | inactive | inactive | – | inactive | 4.22 µM (active)
Nc1ncnc2c1ncn2[C@@H]1O[C@H](COP(=O)(O)OP(=O)(O)OP(=O)(O)O)[C@@H](O)[C@H]1O | inactive | inactive | inactive | – | – | – | inactive | – | inactive
COc1cc([C@@H]2c3cc4c(cc3C(O[C@@H]3O[C@@H]5COC(c6cccs6)O[C@H]5[C@H](O)[C@H]3O)C3COC(=O)[C@@H]32)OCO4)cc(OC)c1O (some centres not stated) | 0.0119 µM (active) | 0.0011 µM (active) | 0.301 µM (active) | – | – | – | inactive | – | –
CC(C)C(=O)OCC(=O)[C@@]12O[C@H](C3CCCCC3)O[C@@H]1C[C@H]1[C@@H]3CCC4=CC(=O)C=C[C@]4(C)[C@H]3[C@@H](O)C[C@@]12C | – | – | inactive | – | – | – | inactive | – | inactive
C=C1/C(=C\C=C2/CCC[C@]3(C)[C@@H]([C@H](C)OCCC(C)(C)O)CC[C@@H]23)C[C@@H](O)C[C@@H]1O | 8.41 µM (active) | 13.3 µM (active) | inactive | – | – | – | inactive | – | 13.3 µM (active)
CC(CN(C)C)CN1c2ccccc2Sc2ccc(C(F)(F)F)cc21 (configuration not stated) | 5.96 µM (active) | 9.44 µM (active) | inactive | – | – | – | inactive | – | 7.5 µM (active)
C#C[C@]1(O)CC[C@H]2[C@@H]3CCC4=CCCC[C@@H]4[C@H]3C(=C)C[C@@]21CC | 13.3 µM (active) | 21.1 µM (active) | – | – | – | – | inactive | – | 15 µM (active)
CCC(=O)O[C@H]1CC[C@H]2[C@@H]3CCc4cc(O)ccc4[C@H]3CC[C@]12C | 23.7 µM (active) | 23.7 µM (active) | inactive | – | 3.01 µM (active) | 4.73 µM (active) | inactive | inactive | 21.1 µM (active)
O=C1CSC2(CCN(CCCN3c4ccccc4Sc4ccc(Cl)cc43)CC2)N1 | 5.96 µM (active) | 8.41 µM (active) | – | 21.3 µM (active) | – | inactive | inactive | – | 7.5 µM (active)
O=C(O)CCC/C=C\C[C@@H]1[C@@H](/C=C/[C@@H](O)COc2cccc(Cl)c2)[C@H](O)C[C@@H]1O | inactive | inactive | inactive | inactive | inactive | inactive | inactive | inactive | inactive
CC(C)N1CCN(c2ccc(OC[C@H]3CO[C@](Cn4cncn4)(c4ccc(Cl)cc4Cl)O3)cc2)CC1 | 4.52 µM (active) | 6.39 µM (active) | – | – | – | – | inactive | – | 5.07 µM (active)
